# HPGD block = inhibitors of human 15-hydroxyprostaglandin dehydrogenase (HPGD) | purified HPGD, NADH fluorescence kinetic, PGE2 substrate | Potency, µM, for the others: at the highest dose activity change, negative = inhibition, actives largely listed as inhibitors | hit rate 4.3% among 150,000 | AID 894; active = well fitted inhibition curve with a large enough effect, not every such curve was filed as active; inconclusive = small, poorly fitted or top-dose-only effect, or another doubt; inactive = no such curve, though single readings can be large or run the other way
#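 NADH formation kinetics: reaction with 30 uM PGE2 and 1 mM NAD+ (final), 20 nM enzyme, Tris-HCl pH 8 with Tween 20, after 15 min compound preincubation at room temperature. Fluorescence change, last versus first of five reads.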
# Tau ThT inhib = inhibitors of human tau fibril formation, thioflavin T binding | P10636 | Potency, µM (doses to about 57.4 µM), for inactives: at the top dose activity, negative = inhibition, most hits filed as inhibitors | hit rate 2.1% among 270,000 | AID 1460 | recombinant tau K18 P301L, heparin-induced fibrillization, ThT fluorescence; note: nearly all actives have a fitted effect of over 55% in size
# Target sequence (P10636 561-689 P618L limits assumed): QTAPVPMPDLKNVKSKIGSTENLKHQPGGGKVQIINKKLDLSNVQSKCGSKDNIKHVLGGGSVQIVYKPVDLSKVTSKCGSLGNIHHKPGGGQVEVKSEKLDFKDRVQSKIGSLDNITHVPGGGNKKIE
#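 Fibril formation assay: tau K18 P301L at 15 uM with trace Alexa 594 label, heparin inducer 20 uM, pH 7 sodium acetate buffer, 37 C for 6 hr; endpoint ThT signal.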
# ALDH1A1 block = inhibitors of human aldehyde dehydrogenase 1A1; hit rate 7.3% among 220,000; Potency, µM (highest dose often 75.3 µM), without a hit: at the top dose activity, negative = inhibition, actives largely listed as inhibitors; P00352; Purified ALDH1A1, NADH fluorescence, propionaldehyde substrate; AID 1030; active = well fitted inhibition curve with a large enough effect, not every such curve was filed as active; inconclusive = small, poorly fitted or top-dose-only effect, or another doubt; inactive = no such curve, though single readings can be large or run the other way;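 note: plate controls were no enzyme wells and a reference inhibitor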
# Tau fluor cs = counter-screen for tau fibril formation inhibitors; tau K18 P301L Alexa594 fluorescence, heparin fibrillization; Potency, µM (titrated, usually from 57.7 µM), for the others: at the top dose activity change, negative = decrease; hit rate 0.93% among 280,000; AID 1463; note: nearly all actives have a fitted effect of over 55% in size
#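 Human tau K18 P301L (15 uM unlabeled, 0.24 uM Alexa 594-labeled) in 100 mM sodium acetate pH 7 with 20 uM heparin, 6 hr at 37 C. ThT 30 uM added, 1 hr ambient; Alexa 594 FP and total fluorescence read at 555/632 nm.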
# Tau FP inhib = tau fibrillization inhibition (FP); hit rate 0.39% among 280,000; Potency, µM (highest dose often 57.7 µM), without a hit: at the top dose activity, negative = inhibition, most hits filed as inhibitors; P10636; K18 P301L tau heparin fibrillization, Alexa594 FP, 6 h; note: nearly all actives have a fitted effect of over 55% in size
#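 Compound effects on tau fibrillization are measured by Alexa 594 fluorescence polarization (ex 555, em 632 nm). K18 P301L tau is used at 15 uM with 0.24 uM labeled tracer, and 20 uM heparin induces aggregation over 6 hr at 37 C.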
# NPSR antag = antagonists of human neuropeptide S receptor cAMP signaling. Q6W5P4. CHO-NPSR cells, cAMP TR-FRET, antagonist mode. Potency, µM (doses to about 38.3 µM), for the others: at the top dose activity change, negative = inhibition, most hits filed as inhibitors. hit rate 1% among 220,000. AID 1461; note: nearly all actives have a fitted effect of over 50% in size
# Target sequence (Q6W5P4 whole entry, looked up): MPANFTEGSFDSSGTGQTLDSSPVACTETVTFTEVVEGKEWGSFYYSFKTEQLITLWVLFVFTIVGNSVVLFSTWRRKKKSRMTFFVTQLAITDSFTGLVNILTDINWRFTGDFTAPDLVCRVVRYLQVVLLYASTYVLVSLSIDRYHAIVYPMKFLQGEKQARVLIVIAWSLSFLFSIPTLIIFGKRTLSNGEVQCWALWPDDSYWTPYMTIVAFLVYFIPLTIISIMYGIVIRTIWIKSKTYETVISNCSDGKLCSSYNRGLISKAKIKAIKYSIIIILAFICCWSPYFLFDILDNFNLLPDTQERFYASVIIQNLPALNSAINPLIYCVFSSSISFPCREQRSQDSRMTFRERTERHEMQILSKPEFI
# * = called active by the depositor; ? = inconclusive; / = not tested or not shown; [ ] = remark or other dose. Rows were chosen to be rich in hits. Some 9.5% of all compounds tested hit in one or more screens of this group. Unless noted, calls come from the whole dose curve; as a rule, active = well fitted curve in the direction sought with a large enough effect; inconclusive = small, poorly fitted or top-dose-only effect, or another doubt; inactive = no such curve, though single readings can be large; an effect the other way counts as inactive or inconclusive. Unless noted, % is set by controls: 0 for no effect and ±100 for the full control effect; potency is the fitted concentration of half-maximal effect.
SMILES,HPGD block,Tau ThT inhib,ALDH1A1 block,Tau fluor cs,Tau FP inhib,NPSR antag
COc1ccc(Br)cc1/C=C/C(=O)NC(=S)Nc1ccc(Cl)c(C(=O)O)c1,/,-21%,-16%,14%,8%,-30%
CCOc1ccc2c(c1)-c1c(ssc1=S)C(C)(C)N2,-23%,13µM*,?,13µM*[quencher],-2%,?
COc1ccc(CNC(=O)CCCc2ccccc2)cc1,-25%,0%,1.1µM*,-1%,3%,11%
N/C(=N\OC(=O)c1ccc(Cl)c([N+](=O)[O-])c1)c1ccccn1,/,8.9µM*,?,?,-7%,-15%
COc1ccc(S(=O)(=O)N2CCC(C(=O)Nc3ccc(F)cc3)CC2)c2cccnc12,/,-10%,?,-20%,-10%,-15%
COc1ccc(OC)c(C(=O)CN2CCN(S(=O)(=O)c3ccc(Br)cc3)CC2)c1,-29%,-17%,1.6µM*,5%,8%,19%[46.1 µM]
COC(=O)c1cc(-c2ccccc2)sc1NC(=O)CN1C(=O)c2ccccc2C1=O,?,-4%,25µM*,-19%,-10%,-11%[46.1 µM]
N#Cc1c2c(c[nH]c1=O)CCN2Cc1ccccc1,?,-6%,2%,0%,2%,0%[46.1 µM]
O=C(CCl)Nc1cccc(Oc2ccccc2)c1,/,-6%,0.28µM*,-7%,13%,-32%
Cc1ccc(Nc2nnns2)cc1,22µM*,-19%,2.5µM*,-4%,-9%,9%[46.1 µM]
CC(C)NC(=O)CCCOc1ccc(Cl)cc1Cl,14µM*,-6%,5%,-9%,5%,-6%[46.1 µM]
CCc1c(C)nc(SCC(=O)Nc2cccc(Br)c2)[nH]c1=O,3.5µM*,-7%,-4%,-8%,-5%,-10%[46.1 µM]
CCc1ccccc1N(C1=NCCCS1)S(=O)(=O)c1ccc(C(C)(C)C)cc1,-17%,8%,0.79µM*,2%,-3%,-27%
CCCCOc1ccc(CSc2nnc(C)n2N)cc1[N+](=O)[O-],/,-5%,1%,7%,9%,13%
COc1ccc(CNC(=O)C2CCN(c3nc4ccc(C)cc4[nH]3)CC2)cc1,/,-3%,/,-2%,-1%,/
O=[N+]([O-])c1cccc(C2=N[C@@H](Cc3ccccc3)CO2)c1,-14%,?,?,-22%[81.3 µM],13%[81.3 µM],/
O=C(CSc1nc2c([nH]c3ccccc32)c(=O)n1-c1ccc(Cl)cc1)N1CCOCC1,/,-5%,/,-2%,-1%,/
COC(=O)/C(=C1\OC(=O)C(c2ccccc2)C1=O)c1ccccc1 (stereo not drawn),-13%,?,-6%,-11%,-12%,/
COc1ccc(C2Oc3cc(OC)cc(OC)c3CC2O)cc1 (stereo not drawn),-18%,-19%,-7%,-12%,3%,/
COc1cc(OC)cc(C(=O)NC(=S)NCCc2ccccc2)c1,-11%,-13%,1.1µM*,?,-13%,?
CC(O)c1nc2ccccc2n1CCCCOc1ccccc1 (stereo not drawn),/,-12%,-6%,-14%,-1%,-2%
COc1cc(/C=N/NC(=O)c2cccc([N+](=O)[O-])c2)ccc1OC(=O)c1ccco1,/,?,?,?,-1%,-4%
Cc1ccccc1NC(=O)c1cc(N)ccc1N1CCCCC1,-7%,-12%,10µM*,-22%,3%,-26%[46.1 µM]
Cc1ccc(OCC(=O)Nc2cccc(S(=O)(=O)N3CCCCCC3)c2)c([N+](=O)[O-])n1,/,-12%,?,?,8%,-17%
C/C(N)=C(/C#N)C(=O)COC(=O)c1cc(-c2cccc3ccccc23)nc2ccccc12,?,-3%,?,?,11µM*,-40%
CCOC(=O)c1ncc2[nH]c3cccc(OC(C)C)c3c2c1C,-16%,-11%,-5%,?,3%,/
